# Source: PubChem BioAssay AID2284082 (EPA ToxCast)
# Results filed as inconclusive are left out. Activity calls are given as the source filed them. Rule for the calls: active = hit-call score of the fitted dose curve at least 0.9, where 1 is the maximum; inconclusive = response in the unintended direction; inactive = score below 0.9.
# Biological target: human Akt2 (PKBbeta) AGC Kinase, AKT2 (gene 208) (UniProt P31751)
# Assay: ERF_FR_ENZ_hAKT2: Eurofins (ERF) Enzymatic Radiometric [Km ATP] KinaseProfiler LeadHunter Assay for human Akt2 (PKBbeta) AGC Kinase
# Description: ERF_FR_ENZ_hAKT2 is a biochemical, single-readout assay that uses extracted gene-proteins in a cell-free assay. Measurements were taken 0.5 hour after chemical dosing in a 96-well plate. See Akt2 (PKBbeta) Human AGC Kinase Enzymatic LANCE Assay [Km ATP], Cerep.ERF_FR_ENZ_hAKT2 is an assay component calculated from the ERF_FR_ENZ_hAKT2 assay. It is designed to measure enzyme activity using a type of enzyme reporter as detected by fluorescence intensity with LANCE technology.Data from the assay component ERF_FR_ENZ_hAKT2 was analyzed at the assay endpoint, ERF_FR_ENZ_hAKT2, in the positive analysis fitting direction relative to DMSO as the negative control and baseline of activity. Using a type of enzyme reporter, loss-of-signal activity can be used to understand changes in enzymatic activity as they relate to gene AKT2. To generalize the intended target to other relatable targets, this assay endpoint is annotated to the kinase intended target family, where the subfamily is serine/threonine kinase.
# PKBb (h) is incubated with 8 mM MOPS pH 7.0, 0.2 mM EDTA, 30 uM […], 10 mM MgAcetate and [g- 33P]-ATP (specific activity and concentration as required). The reaction is initiated by the addition of the Mg/ATP mix. After incubation for 40 minutes at room temperature, the reaction is stopped by the addition of phosphoric acid to a concentration of 0.5%. […]
# human Akt2 (PKBbeta) AGC Kinase, AKT2 (gene 208), sequence (P31751 whole entry, looked up): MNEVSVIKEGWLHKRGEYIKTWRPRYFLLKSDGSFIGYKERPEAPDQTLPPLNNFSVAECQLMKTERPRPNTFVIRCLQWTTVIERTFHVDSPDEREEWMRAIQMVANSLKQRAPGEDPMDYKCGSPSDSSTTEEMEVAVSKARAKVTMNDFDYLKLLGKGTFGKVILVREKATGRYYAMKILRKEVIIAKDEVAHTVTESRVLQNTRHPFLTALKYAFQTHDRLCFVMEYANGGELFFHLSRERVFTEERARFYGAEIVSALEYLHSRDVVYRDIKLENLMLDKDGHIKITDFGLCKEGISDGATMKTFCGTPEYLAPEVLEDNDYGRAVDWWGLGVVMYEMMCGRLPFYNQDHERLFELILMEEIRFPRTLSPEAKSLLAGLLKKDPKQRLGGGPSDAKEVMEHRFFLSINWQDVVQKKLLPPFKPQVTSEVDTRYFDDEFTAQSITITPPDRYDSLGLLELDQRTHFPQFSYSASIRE
row,SMILES,outcome
1,Oc1ccc(O)cc1,inactive
